Laboratory results reported in PubChem BioAssay AID1159580 (chemical genetic matrix, 2015).
Several values for one entry are separate records, joined by “and”; a condition that tells them apart may be missing. Equal values may be shown once. The whole screen tested about 5,500 compounds, of which about 2,000 (36%) were called active. Inconclusive results (about 18%) are left out. Rule as the data show it: active = normalized growth mostly below about 0.91 (no sharp cut-off); inconclusive = no clear call, values can overlap the other calls; inactive = mostly above about 0.92. The list shows a part of the results.

Assay: chemical genetic growth profiling, strain panel (AID 1159580);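 also: tested at 20 µM; growth read once vehicle control cultures reached saturation at 30 °C; 1 = growth at the plate median or of vehicle wells; lower values mean less growth of the strain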
Details: S. cerevisiae deletion strains, growth OD

Measured: normalized growth

CSc1nc(NC(C)C)nc(NC(C)C)n1
inactive: locus YAL013W, strain DEP1, active compounds read low 1.01 | locus YAL021C, strain ccr4, active compounds read low 0.969 | locus YAL026C, strain drs2, active compounds read low 0.969 | locus YAL030W, strain snc1, active compounds read low 0.98 | locus YBL061C, strain skt5, active compounds read low 0.968 | locus YBR009C, strain hhf1, active compounds read low 0.979 | locus YBR021W, strain FUR4, active compounds read low 1.04 | locus YBR023C, strain chs3, active compounds read low 0.957 | locus YBR171W, strain sec66, active compounds read low 0.954 | locus YBR229C, strain ROT2, active compounds read low 0.999 | locus YBR231C, strain swc5, active compounds read low 0.961 | locus YBR279W, strain paf1, active compounds read low 0.972 | locus YCL011C, strain gbp2, active compounds read low 0.966 | locus YCL016C, strain dcc1, active compounds read low 0.967 | locus YCL029C, strain bik1, active compounds read low 1.01 | locus YCL061C, strain MRC1, active compounds read low 0.979 | locus YCL069W, strain vba3, active compounds read low 0.975 | locus YCR088W, strain abp1, active compounds read low 0.986 | locus YDL005C, strain med2, active compounds read low 0.981 | locus YDL035C, strain GPR1, active compounds read low 1.02 | locus YDL040C, strain nat1, active compounds read low 0.962 | locus YDL074C, strain BRE1, active compounds read low 1.01 | locus YDL101C, strain DUN1, active compounds read low 1.02 | locus YDL134C, strain PPH21, active compounds read low 1 | locus YDL185W, strain tfp1, active compounds read low 1.03 | locus YDL192W, strain arf1, active compounds read low 1.01 | locus YDR001C, strain nth1, active compounds read low 0.979 | locus YDR069C, strain doa4, active compounds read low 0.977 | locus YDR101C, strain arx1, active compounds read low 1.01 | locus YDR137W, strain rgp1, active compounds read low 0.848 | locus YDR150W, strain NUM1, active compounds read low 0.994 | locus YDR159W, strain sac3, active compounds read low 0.967 | locus YDR162C, strain NBP2, active compounds read low 1.02 | locus YDR195W, strain ref2 0.998 | locus YDR297W, strain sur2, active compounds read low 0.975 | locus YDR318W, strain mcm21, active compounds read low 1.03 | locus YDR334W, strain swr1, active compounds read low 0.968 | locus YDR335W, strain msn5, active compounds read low 0.969 | locus YDR388W, active compounds read low 1.01 | locus YDR392W, strain spt3, active compounds read low 0.958 | locus YDR502C, strain sam2, active compounds read low 1.01 | locus YEL003W, strain gim4, active compounds read low 0.972 | locus YEL037C, strain rad23, active compounds read low 0.975 | locus YEL061C, strain CIN8 (second series), active compounds read low 0.961 | locus YEL061C, strain CIN8, active compounds read low 1 | locus YER015W, strain faa2, active compounds read low 0.973 | locus YER016W, strain bim1, active compounds read low 0.966 | locus YER110C, active compounds read low 1 | locus YER111C, strain swi4, active compounds read low 0.977 | locus YER155C, strain BEM2 (second series), active compounds read low 0.952 | locus YER155C, strain BEM2, active compounds read low 1.01 | locus YER167W, strain BCK2, active compounds read low 0.995 | locus YFR010W, strain ubp6, active compounds read low 0.978 | locus YGL078C, strain dbp3, active compounds read low 1.01 | locus YGL086W, strain mad1, active compounds read low 1.01 | locus YGL167C, strain pmr1, active compounds read low 0.958 | locus YGL173C, strain kem1, active compounds read low 0.964 | locus YGL227W, strain vid30, active compounds read low 0.956 | locus YGL240W, strain doc1, active compounds read low 0.95 | locus YGL248W, strain PDE1, active compounds read low 1.01 | locus YGL253W, strain hxk2, active compounds read low 0.973 | locus YGR078C, strain PAC10, active compounds read low 1.01 | locus YGR135W, strain pre9, active compounds read low 1.01 | locus YGR229C, strain SMI1, active compounds read low 1.02 | locus YGR252W, strain gcn5, active compounds read low 1.14 | locus YHR013C, strain ard1, active compounds read low 0.944 | locus YHR027C, strain rpn1, active compounds read low 0.972 | locus YHR030C, strain SLT2, active compounds read low 1.02 and 1.03 | locus YHR079C, strain IRE1 (second series), active compounds read low 1.01 | locus YHR079C, strain IRE1, active compounds read low 1.03 | locus YHR094C, strain hxt1, active compounds read low 1 | locus YHR129C, strain ARP1, active compounds read low 1.01 | locus YHR142W, strain chs7, active compounds read low 0.95 | locus YHR200W, strain rpn10, active compounds read low 1.01 | locus YIL066C, strain RNR3, active compounds read low 1.03 | locus YIL073C, strain SPO22, active compounds read low 1.02 | locus YIL125W, strain kgd1, active compounds read low 1.01 | locus YIR030C, strain dcg1, active compounds read low 1.02 | locus YJL092W, strain hpr5, active compounds read low 0.981 | locus YJL095W, strain BCK1 (second series), active compounds read low 0.968 | locus YJL095W, strain BCK1, active compounds read low 0.988 and 0.974 | locus YJL115W, strain asf1, active compounds read low 0.978 | locus YJL129C, strain trk1, active compounds read low 0.962 | locus YJL134W, strain LCB3, active compounds read low 1.02 | locus YJL154C, strain vps35, active compounds read low 0.977 | locus YJL164C, strain tpk1, active compounds read low 0.969 | locus YJL166W, strain qcr8, active compounds read low 0.978 | locus YJL168C, strain set2, active compounds read low 1 | locus YJL187C, strain SWE1 (second series), active compounds read low 1.01 | locus YJL187C, strain SWE1, active compounds read low 0.973 | locus YJR043C, strain POL32, active compounds read low 1.02 | locus YJR066W, strain TOR1, active compounds read low 0.968
